Most compounds without a hit are left out; they make up all but 28% or so of the library.
CYP2C9 inh – blockers of cytochrome P450 2C9 activity – biochemical, luminescence, ADME assay, primary screen. CYP2C9 Supersomes, luciferin-H conversion. inhibition, % at 5 µM. 96,000 compounds, 20% hits;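 active means blocking of liver enzyme CYP2C9 beyond about 50% at 5 µM, limit read from the data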
CYP2C19 inh – blockers of cytochrome P450 2C19 activity – biochemical, luminescence, ADME assay, primary screen | P33261 | CYP2C19 Supersomes, luciferin-H EGE luminescence, 30 min | inhibition, % at 5 µM | 96,000 compounds, 21% hits;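 active means CYP2C19 inhibition above a set limit at 5 µM in the primary screen, cut at about 50% in these data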;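 further: plate controls were negative control wells for no effect and 2.5 mM tranylcypromine positive control for full effect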
CYP2C9 activ – human CYP2C9 activators, primary screen, biochemical, luminescence | recombinant CYP2C9, luciferin-H conversion; stronger effect = higher value; factor 1 = untreated enzyme, 0 = blocked | AID 1024, 2008 | 96,000 compounds, 1.4% hits | Cytochrome P450 2C9 (Homo sapiens), P11712 | activation factor at 5 µM;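 active means activation factor of 2 or more for CYP2C9 at a 5 µM dose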;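 further: 0 = sulfaphenazole-blocked wells and 1 = vehicle-only wells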
CYP2C19 activ – human CYP2C19 activators, primary screen, biochemical, luminescence. recombinant CYP2C19, luciferin-H EGE luminescence; stronger effect = higher value; 0 = fully inhibited enzyme, 1 = untreated enzyme. activation factor at 5 µM. 96,000 tested, under 10 active;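 active means activation factor of at least 2 at 5 µM in the primary screen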;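 further: 0 = wells with 2.5 mM tranylcypromine and 1 = vehicle-only wells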
Mac1 fbg enh – enhancers of CD11b/CD18 adhesion to fibrinogen, primary screen, K562 cells, luminescence | Integrin beta-2 (Homo sapiens) + Integrin alpha-M (Homo sapiens), P05107+P11215 | ATPlite luminescence | activation, % at 10 µM | 93,000 compounds, 0.07% hits | AID 1499, 2009;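 active means 10 µM primary screen giving 50% or more activity, confirmed by 40% or more on retest at that dose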
Mac1 fbg inh – inhibitors of CD11b/CD18 adhesion to fibrinogen, primary screen, K562 cells, luminescence. Integrin beta-2 (Homo sapiens) + Integrin alpha-M (Homo sapiens), P05107+P11215. ATPlite luminescence; Mn2+ added to activate the integrin. inhibition, % at 10 µM. 93,000 compounds, 0.54% hits. AID 1497, 2009;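 active means primary inhibition of 50% or more at 10 µM, then 40% or more on retest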
* marks the source's active call; other numbers are inactive results.

`CCOC(=O)c1c(C)[nH]c(C(=O)CSc2nnnn2-c2ccccc2)c1C` gave CYP2C9 inh -7.5, CYP2C19 inh 9.8, CYP2C9 activ 1.1, CYP2C19 activ 0.9, Mac1 fbg enh -0.8 and Mac1 fbg inh -2.7.
Screening Cc1ccccc1C(=O)/C=C1\NC(=O)CS1 returned CYP2C9 inh 15.2, CYP2C19 inh 6.8, CYP2C9 activ 0.8, CYP2C19 activ 0.9, Mac1 fbg enh 1.6 and Mac1 fbg inh -4.4.
`CCOC(=O)N1CCN(C(=O)COc2ccc(S(=O)(=O)NC3CCCCC3)cc2C)CC1` gave CYP2C9 inh 42.1, CYP2C19 inh -1.7, CYP2C9 activ 0.6 and CYP2C19 activ 1.
Screening CC(=O)c1cc2c(cc1NC(=O)CN1CCC(Cc3ccccc3)CC1)OCO2 returned CYP2C9 inh 86.7*, CYP2C19 inh 71.3*, CYP2C9 activ 0.1, CYP2C19 activ 0.3, Mac1 fbg enh 2.1 and Mac1 fbg inh 5.5.
`CNc1oc(Cc2cccc3ccccc23)nc1C#N` gave CYP2C9 inh 34.5, CYP2C19 inh 95.7*, CYP2C9 activ 0.7, CYP2C19 activ 0, Mac1 fbg enh -6.8 and Mac1 fbg inh 5.3.
CCOC(=O)NC(CC(=O)O)c1ccc(OC)c(OC)c1 (centres undefined) was read as CYP2C9 inh -15.3, CYP2C19 inh -8.0, CYP2C9 activ 1.2, CYP2C19 activ 1.1, Mac1 fbg enh 0.9 and Mac1 fbg inh 18.1.
Screening Nc1cc(C(=O)c2cccs2)ccc1Cl returned CYP2C9 inh 40.9, CYP2C19 inh 87.3*, CYP2C9 activ 0.6, CYP2C19 activ 0.1, Mac1 fbg enh -1.8 and Mac1 fbg inh -8.1.
`CCOC(=O)c1ccc(NC(=O)c2nccnc2C(=O)O)cc1` gave CYP2C9 inh -29.7, CYP2C19 inh -10.9, CYP2C9 activ 1.3, CYP2C19 activ 1.1, Mac1 fbg enh -0.6 and Mac1 fbg inh 4.9.
Screening O=C(Nc1cccc(Cl)c1)C1C2CCC3C(CCC21)C3(Cl)Cl (centres undefined) returned Mac1 fbg enh -8.7 and Mac1 fbg inh 96.4.
`Cn1nc([N+](=O)[O-])c2c(-c3nc4ccccc4s3)c(N)n(C3CCCCC3)c2c1=O` gave CYP2C9 inh 28.9, CYP2C19 inh -7.6, CYP2C9 activ 0.7, CYP2C19 activ 1.1, Mac1 fbg enh 0.0 and Mac1 fbg inh 6.8.
O=C(CSc1nnc(-c2c[nH]c3ccccc23)o1)N1CCCCC1 was read as CYP2C9 inh 6.8, CYP2C19 inh 41.0, CYP2C9 activ 0.9, CYP2C19 activ 0.6, Mac1 fbg enh 0.2 and Mac1 fbg inh -8.4.
`C/C(=N\NS(=O)(=O)c1ccc(C)cc1)c1ccc(C)s1` gave CYP2C9 inh 1.7, CYP2C19 inh -8.7, CYP2C9 activ 1 and CYP2C19 activ 1.1.
`Cc1cc(NC(=O)CSc2nc3ccccc3c(=O)n2CCCC(=O)NCc2ccco2)n[nH]1` gave CYP2C9 inh 70.6*, CYP2C19 inh 84.0*, CYP2C9 activ 0.3 and CYP2C19 activ 0.2.
Screening CC1Cc2cc(-c3csc(NC(=O)Cc4cccs4)n3)ccc2N1S(C)(=O)=O (centres undefined) returned CYP2C9 inh 91.8*, CYP2C19 inh 77.0*, CYP2C9 activ 0.1, CYP2C19 activ 0.2, Mac1 fbg enh -6.6 and Mac1 fbg inh 92.4.
For Nc1nnc(SCC(=O)N2CCN(Cc3ccccc3)CC2)s1 the results were CYP2C9 inh 52.9*, CYP2C19 inh 68.4*, CYP2C9 activ 0.5, CYP2C19 activ 0.3, Mac1 fbg enh -2.3 and Mac1 fbg inh -44.3.
COc1ccc(NC2=Nc3ccccc3N3C2=Nc2c(c(C)nn2-c2ccc(C)cc2)C3c2cccnc2)cc1 (centres undefined) was read as CYP2C9 inh 55.7*, CYP2C19 inh 25.3, CYP2C9 activ 0.4, CYP2C19 activ 0.7, Mac1 fbg enh 31.8 and Mac1 fbg inh 7.0.
For O=C(CN1CCC(O)(c2ccccc2F)CC1)NCCc1c[nH]c2ccccc12 the results were CYP2C9 inh 80.3*, CYP2C19 inh 9.8, CYP2C9 activ 0.2, CYP2C19 activ 0.9, Mac1 fbg enh 0.0 and Mac1 fbg inh -3.1.
For O=C(NNc1cccc(Cl)n1)Nc1ccccc1Cl the results were CYP2C9 inh 1.5, CYP2C19 inh 37.6, CYP2C9 activ 1 and CYP2C19 activ 0.6.
For COc1ccc(CCN(C(=O)C(F)(F)F)C(C(=O)NC2CCCC2)c2cccs2)cc1OC (centres undefined) the results were CYP2C9 inh 88.0*, CYP2C19 inh 85.3*, CYP2C9 activ 0.1, CYP2C19 activ 0.1, Mac1 fbg enh -4.2 and Mac1 fbg inh -4.7.
Screening CC(=O)c1cccc(NC(=O)N2CCCC2C(=O)Nc2cccc(C)c2C)c1 (centres undefined) returned CYP2C9 inh 87.8*, CYP2C19 inh 89.8*, CYP2C9 activ 0.1, CYP2C19 activ 0.1, Mac1 fbg enh -2.3 and Mac1 fbg inh 1.0.
For CCCOc1ccc(C(C)=O)cc1CC(C(N)=O)C(N)=O the results were CYP2C9 inh -4.4, CYP2C19 inh -14.0, CYP2C9 activ 1, CYP2C19 activ 1.1, Mac1 fbg enh -2.4 and Mac1 fbg inh 9.3.
For Cc1ccc(SCC(=O)N2CCCC2)cc1 the results were CYP2C9 inh 2.8, CYP2C19 inh 26.6, CYP2C9 activ 1, CYP2C19 activ 0.7, Mac1 fbg enh -1.4 and Mac1 fbg inh -1.2.
For COc1ccc(COC(=O)NNC(=O)c2ccccc2Cl)cc1 the results were CYP2C9 inh 12.4, CYP2C19 inh 71.6*, CYP2C9 activ 0.9, CYP2C19 activ 0.3, Mac1 fbg enh -5.3 and Mac1 fbg inh -0.3.
`Cc1ccc(SCC(=O)Nc2cccc(NC(=O)c3ccco3)c2)cc1` gave CYP2C9 inh 72.5*, CYP2C19 inh 32.3, CYP2C9 activ 0.3 and CYP2C19 activ 0.7.
Screening Cc1ccc(-c2nn(C)c(=O)c3ccccc23)cc1CNC(=O)c1ccco1 returned CYP2C9 inh 31.7, CYP2C19 inh 14.9, CYP2C9 activ 0.7, CYP2C19 activ 0.9, Mac1 fbg enh 2.8 and Mac1 fbg inh 2.3.
`CCCCN(Cc1ccccc1)C(=O)C1CCCN(S(=O)(=O)c2cnc[nH]2)C1` (centres undefined) gave CYP2C9 inh 35.8, CYP2C19 inh 62.9*, CYP2C9 activ 0.6, CYP2C19 activ 0.4, Mac1 fbg enh 0.0 and Mac1 fbg inh -0.3.
For O=C(COc1ccccc1)N1CCN(S(=O)(=O)c2ccc(Cl)cc2)CC1 the results were CYP2C9 inh 20.8, CYP2C19 inh -5.7, CYP2C9 activ 0.8, CYP2C19 activ 1.1, Mac1 fbg enh -2.6 and Mac1 fbg inh 2.4.

From PubChem BioAssay
